The values below come from PubChem BioAssay (Tox21).

SMILES strings stand for the structures. Results filed as inconclusive are left out. Where a call stands in place of a potency, no number is given. Activity calls are given as the source filed them. The call rests on the fitted dose curve; in most records, active means well fitted inhibition curve with a large enough effect in the repeat runs; inconclusive means weak or mixed curves; inactive means no such curve, though single readings can be large or run the other way.
Potency means the concentration at half of the fitted maximal effect.

Cytochrome P450 2C9 (Homo sapiens), sequence (P11712 whole entry, looked up): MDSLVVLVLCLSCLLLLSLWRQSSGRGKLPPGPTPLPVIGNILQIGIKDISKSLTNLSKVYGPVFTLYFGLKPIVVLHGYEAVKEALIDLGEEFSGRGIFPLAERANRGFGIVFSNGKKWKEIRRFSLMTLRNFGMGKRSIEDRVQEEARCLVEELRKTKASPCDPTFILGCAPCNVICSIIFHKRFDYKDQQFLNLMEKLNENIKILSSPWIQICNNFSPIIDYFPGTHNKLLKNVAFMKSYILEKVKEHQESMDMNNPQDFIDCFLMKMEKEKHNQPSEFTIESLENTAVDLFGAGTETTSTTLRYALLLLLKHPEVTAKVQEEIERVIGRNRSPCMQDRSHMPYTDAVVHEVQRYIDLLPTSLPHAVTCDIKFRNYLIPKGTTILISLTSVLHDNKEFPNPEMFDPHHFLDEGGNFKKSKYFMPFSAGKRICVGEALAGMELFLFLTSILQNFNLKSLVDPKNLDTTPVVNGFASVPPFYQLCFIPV

This test addresses Cytochrome P450 2C9 (Homo sapiens) (UniProt P11712). Description: Cytochrome P450 Family 2 Subfamily C Member 9 (CYP2C9) small molecule antagonists: luciferase reporter qHTS assay (AID 1671198). Further: nearly all actives have a fitted effect of over 50% in size. The conditions noted are these: P450-Glo CYP2C9 enzyme assay, luciferin luminescence; series mostly up to 53 µM. The source says: U.S. Tox21 Program National Center for Advancing Translational Sciences [NCATS] U.S. Environmental Protection Agency [EPA] National Institutes of Environmental Health Sciences [NIEHS] National Toxicology Program [NTP] U.S. Food and Drug Administration [FDA] Tox21 Assay Overview: Cytochrome P450 (CYP) enzymes are membrane-bound hemeproteins that play a key role in metabolism of drugs and xenobiotics. Evaluation of the effect of chemicals on CYP isozymes is useful to minimize the adverse drug reactions and toxicities in drug development process. Tox21 chemicals were tested for their effect on CYP enzyme activities by using P450-Glo (TM) screening systems (Promega Corporation, Madison, WI). These systems provide a luminescent method containing proluciferin substrates and are converted to luciferin products by CYP isozymes. The luciferin products formed are detected with a luciferin detection reagent, and the amount of light produced is proportional to CYP activity. P450-Glo (TM) CYP2C9 screening system (Catalog. No. V9790) was used to detect the compounds that interfere in CYP2C9 activity.
Tox21 Assay Protocol Summary: Two ul of enzyme-substrate mix was dispensed into medium binding white/solid 1536-well plates (Greiner Bio-One North America Inc., Monroe, NC) using a BioRaptr Flying Reagent Dispenser (FRD, Beckman Coulter, Brea, CA). […] The assay plates were incubated at room temperature for 10 min. Then 2 ul of NADPH regeneration solution was added to each well of the assay plates using an FRD and incubated at 37C for 1 h. The reaction was stopped by adding 4 ul of detection reagent using an FRD and after 20 min incubation at room temperature the luminescence signal was measured using a ViewLux plate reader (Perkin Elmer, Shelton, CT). Data were expressed as relative luminescence units.
`CCOC(=O)COc1ccc2c(c1)CC(NCC(O)c1cccc(Cl)c1)CC2` (stereo not given): the Potency was 35.9 µM (active). The value for `CN1CCN(C2=Nc3cc(F)ccc3Cc3ccccc32)CC1` was “inactive”. The value for `O=C(Cl)c1cccc([N+](=O)[O-])c1` was “inactive”. For the compound `CC(=O)N(CC(O)CN(C(C)=O)c1c(I)c(C(=O)NCC(O)CO)c(I)c(C(=O)NCC(O)CO)c1I)c1c(I)c(C(=O)NCC(O)CO)c(I)c(C(=O)NCC(O)CO)c1I` (stereo not given), the Potency result is “inactive”.

As to `CCN[C@H]1CN(CCCOC)S(=O)(=O)c2sc(S(N)(=O)=O)cc21`, the Potency entry is “inactive”. Regarding `O=C1N(c2ccccc2)c2ccccc2C1(Cc1ccncc1)Cc1ccncc1`, the Potency is 3.47 µM (active). In the case of `CCCCNCCCC`, the Potency entry is “inactive”.

Turning to `COc1cc2c(cc1N)oc1ccccc12`, the Potency was 6.46 µM (active). The value for `O=S(=O)(O)C(F)(F)F` was “inactive”; that for `CNCCC(Oc1ccccc1OC)c1ccccc1` (stereo not given) was “inactive”; that for `O=C1C=CC(=O)O1` was “inactive”. The value for `CN(C)Cc1ccccc1` was “inactive”; that for `CCC/C=C/CO` was “inactive”; that for `O=C1CCCc2ccccc21` was “inactive”. For the compound `CCOC(=O)c1ccccc1O`, the Potency entry is “inactive”. On to `CCNCCO`, for which the Potency result is “inactive”. With `CC(C)CC(=O)OCc1ccccc1`, the Potency result is “inactive”. As to `CC1=NN(c2cc(Cl)c(S(=O)(=O)O)cc2Cl)C(=O)C1N=Nc1ccc(S(=O)(=O)O)cc1` (stereo not given), the Potency result was “inactive”.

`C=CCc1cc(OC)c(O)c(C(=O)NCCO)c1`: the Potency result is “inactive”. The result for `O=C(O)c1ccccc1Nc1cc(Cl)ccc1C(=O)O` reads “inactive”. With `CCN1CC(CCN2CCOCC2)C(c2ccccc2)(c2ccccc2)C1=O` (stereo not given), the Potency entry was “inactive”. Turning to `CCC(=O)O[C@]1(C(=O)SCF)[C@H](C)C[C@H]2[C@@H]3C[C@H](F)C4=CC(=O)C=C[C@]4(C)[C@@]3(F)[C@@H](O)C[C@@]21C`, the Potency is 4.9 µM (active). Take `CC1(C)S[C@@H]2[C@H](NC(=O)C(C(=O)O)c3ccccc3)C(=O)N2[C@H]1C(=O)O` (stereo not given in full): the Potency result was “inactive”. Consider `O=c1oc2c(O)c(O)cc3c(=O)oc4c(O)c(O)cc1c4c23`, for which the Potency entry was “inactive”. For the compound `O=C(O)CN(CCN(CC(=O)O)CC(=O)O)CCN(CC(=O)O)CC(=O)O`, the Potency result was “inactive”. With `CN1CCN(N)CC1`, the Potency result is “inactive”. Turning to `NC(=O)Cc1cccc(C(=O)c2ccccc2)c1N`, the Potency result was “inactive”.

Turning to `CCCc1c2oc(C(=O)O)cc(=O)c2cc2c(=O)cc(C(=O)O)n(CC)c12`, the Potency result was “inactive”.

Turning to `Nc1ccc(Oc2ccc(N)c(N)c2)cc1`, the Potency is 6.33 µM (active).

Turning to `CCCCNC(=S)NCCCC`, the Potency is 71 µM (active). Take `Cc1c(C(=O)NCCO)[n+](=O)c2ccccc2n1[O-]`: the Potency result is “inactive”. Turning to `CCOC(=O)c1cc(=O)c2c(OCC(COc3cccc4oc(C(=O)OCC)cc(=O)c34)OC(=O)[C@@H](N)CCCCN)cccc2o1`, the Potency was 15.5 µM (active).

In the case of `CCN(CC)CCOc1ccc(Cc2ccccc2)cc1`, the Potency result is “inactive”. As for `CCOc1ccccc1N`, the Potency was 31.5 µM (active). Turning to `Cc1cc(S(=O)(=O)O)c(N)cc1Cl`, the Potency is 28.6 µM (active). As to `CC/C=C\CCOC(=O)CCCCC`, the Potency entry was “inactive”.

In the case of `CCCN(CCC)C(=O)C(CCC(=O)O)NC(=O)c1ccccc1` (stereo not given), the Potency entry is “inactive”. The value for `CCCCCCCCOC(=O)CCCCCCCCC(=O)OCCCCCCCC` was “inactive”; that for `Cc1onc(-c2ccccc2)c1C(=O)Cl` was “inactive”. In the case of `Cn1cnc2c(F)c(Nc3ccc(Br)cc3Cl)c(C(=O)NOCCO)cc21`, the Potency was 13.8 µM (active).
